Compound activity as filed in PubChem.
HCV inh: blocks hepatitis C virus; Potency, µM (top dose mostly 41.8 µM), actives largely listed as inhibitors; actives 3.4% (n = 340,000); Huh7.5.1 HCVcc-Cre infection, luciferase reporter, 44 h; AID 651820
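Whole-lifecycle infectious HCVcc-Cre system; cells 1,000/well, compound then virus (~0.5 moi) added 4 h after plating, 44 h culture. Luciferase read 15 sec following 15 min substrate incubation, room temp.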
HCMV inh: inhibitors of human cytomegalovirus | HFF cells, HCMV-luciferase reporter, 72 h; stronger effect = lower value | activity change, negative = inhibition, % at 57.5 µM | actives 4.5% (n = 410,000) | AID 1259415; in the data active = activity change below about -60%; inconclusive = no clear call, values can overlap the other calls; inactive = above about -39%
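Cell-based, HFFs, 1000 cells/well, 16 h 37C; cpds in DMSO + HCMV-luc, MOI 1 PFU/cell; 72 h 37C; OneGlo luminescence after 5 min RT; norm. to buffer vs Salinomycin 10uM.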
Pf growth 48h: inhibits P. falciparum growth in the first generation, 48 h; P. falciparum luciferase growth in erythrocytes, 48 h; Potency, µM (top dose mostly 28.7 µM), actives largely listed as inhibitors; actives 5.9% (n = 310,000); AID 504832
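Luminescence readout; reporter = integrated firefly luciferase in P. falciparum. RBC culture at 2% hematocrit, 0.1% parasitemia final, 37 C/5% CO2; decreased signal taken as growth inhibition.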
SARS PLP yeast: SARS-CoV PLP inhibition in yeast. S. cerevisiae expressing SARS-CoV PLpro, growth rescue. Potency, µM (titrated, usually from 32.9 µM), usual class: activators. actives 0.19% (n = 330,000). AID 485353; calls by dose curve; note: nearly all actives have a fitted effect of over 55% in size
Pf growth 96h: P. falciparum growth inhibition at 96 hour, primary screen for plastid delayed-death inhibitors | Potency, µM (series often up to 28.7 µM), actives largely listed as inhibitors | AID 504834 | P. falciparum luciferase reporter growth, 96 h | actives 6.9% (n = 320,000)
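Erythrocytes infected with luciferase-expressing P. falciparum were dispensed at 2% hematocrit and 0.05% parasitemia (final), then incubated with compounds 96 hours at 37 C in 5% CO2. Luminescence after detection reagent addition reported growth.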
Sm TGR block: S. mansoni TGR enzyme inhibition; Q962Y6; purified TGR, DTNB reduction, TNB absorbance 405 nm; Potency, µM (doses to about 114 µM), most hits filed as inhibitors; actives 3% (n = 360,000); note: nearly all actives have a fitted effect of over 60% in size
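TGR 20 nM + NADPH 100 uM (dispensed conc.), cpd preinc 15 min RT; start with NADPH (500 uM addition) then DTNB (15 mM addition). Kinetic TNB absorbance, 405 nm filter. Four-parameter Hill fit across titration.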
Hits are given with their value; [ ] = remark or other dose. Shown are actives, neighbours in structure and some others; about 15% of the full set was active somewhere. Unless noted, calls come from the whole dose curve; as a rule, active = well fitted curve in the direction sought with a large enough effect; inconclusive = small, poorly fitted or top-dose-only effect, or another doubt; inactive = no such curve, though single readings can be large; an effect the other way counts as inactive or inconclusive.

Results for Cc1cc(C)c(C(=O)/C=C/c2cccc3ccccc23)c(=O)[nH]1 ?
HCV inh: 11.2µM; HCMV inh: -103.5; Pf growth 48h: inconclusive; SARS PLP yeast: inactive; Pf growth 96h: inconclusive; Sm TGR block: inactive

What do the screens show for `O=C(NC1CCCCCCC1)c1cc(COc2ccc3ncccc3c2)on1`?
HCV inh: inconclusive; HCMV inh: inconclusive; Pf growth 48h: inconclusive; SARS PLP yeast: inactive; Pf growth 96h: inconclusive; Sm TGR block: inactive

What do the screens show for `Cc1oc(-c2cc(F)ccc2F)nc1CN1CCN(c2cnccn2)CC1`?
HCV inh: inactive; HCMV inh: inactive; Pf growth 48h: 13µM; SARS PLP yeast: inactive; Pf growth 96h: inconclusive

Results for O=C1CC(Cc2ccccc2)C(=O)N1CCCn1ccnc1 (centres undefined) ?
HCV inh: inactive; HCMV inh: inactive; Pf growth 48h: inactive; SARS PLP yeast: inactive; Pf growth 96h: inactive; Sm TGR block: inactive

How did CN1C(=O)/C(=C/c2ccc(N3CCCCCC3)o2)C(=O)NC1=S do in these assays?
HCV inh: inactive; HCMV inh: inactive; Pf growth 48h: inactive; SARS PLP yeast: inactive; Pf growth 96h: inactive; Sm TGR block: 39.8µM

Results for Cn1c(S(=O)(=O)c2ccc([N+](=O)[O-])cc2)nc(Br)c1Br ?
HCV inh: inactive; HCMV inh: inactive; Pf growth 48h: inconclusive; SARS PLP yeast: inactive; Pf growth 96h: 9.3µM; Sm TGR block: inconclusive

What do the screens show for `Cc1ccc(NC(=O)Cn2c(-c3ccc4c(c3)OCO4)cn(-c3ccccc3)c2=O)cc1`?
HCMV inh: inactive; Sm TGR block: inactive

Results for Cc1cccc(Cn2c(=O)n(-c3ccccc3C)c(=O)c3c2c2cc(C)ccc2n3C)c1 ?
HCMV inh: inactive; Sm TGR block: inactive

Results for COc1cc(/C=C2/CC/C(=C/c3ccc(O)c(OC)c3)C2=O)ccc1O ?
HCV inh: 13µM; HCMV inh: inactive; Pf growth 48h: 3.3µM; SARS PLP yeast: inactive; Pf growth 96h: inconclusive; Sm TGR block: 45µM

How did CCOC(=O)N1CCN(C(=O)c2ccc(NS(=O)(=O)c3ccc(C)cc3)cc2)CC1 do in these assays?
HCMV inh: -76; Pf growth 48h: inactive; SARS PLP yeast: inactive; Pf growth 96h: inactive; Sm TGR block: inactive

Results for O=c1c2ccccc2ncn1Cc1ccco1 ?
HCV inh: inactive; HCMV inh: inactive; Pf growth 48h: inactive; SARS PLP yeast: inactive; Pf growth 96h: inactive; Sm TGR block: inconclusive

Results for Cc1c(C)n2c(SCC(=O)Nc3ccc4c(c3)OCCO4)nnc2[nH]c1=O ?
HCV inh: inactive; HCMV inh: inactive; Pf growth 48h: 9.3µM; SARS PLP yeast: inactive; Pf growth 96h: inconclusive; Sm TGR block: inactive

Results for NS(=O)(=O)c1ccc(NC(=S)NC(=O)/C=C/c2ccco2)cc1 ?
HCV inh: inactive; HCMV inh: inactive; Pf growth 48h: inactive; SARS PLP yeast: inactive; Pf growth 96h: inconclusive; Sm TGR block: 40µM

What do the screens show for `CCOc1ccc(CN(C)C(=O)CN2C(=O)NC(c3ccccc3)(c3ccccc3)C2=O)cc1`?
HCV inh: inconclusive; HCMV inh: inconclusive; Pf growth 48h: 13.1µM; SARS PLP yeast: inactive; Pf growth 96h: inconclusive; Sm TGR block: inactive

What do the screens show for `OC[C@@H]1CN(Cc2ccc3c(c2)OCO3)C[C@H](n2cnc3c(N4CCCC4)ncnc32)O1`?
HCMV inh: inactive

How did O=c1c2cccnc2[nH]c(=S)n1CCCN1CCN(c2ccccc2F)CC1 do in these assays?
HCV inh: inactive; HCMV inh: inactive; Pf growth 48h: inactive; SARS PLP yeast: inactive; Pf growth 96h: inactive; Sm TGR block: inactive

What do the screens show for `CCOc1ccc(S(=O)(=O)c2c(C(=O)c3ccc(C)cc3)cnc3cc4c(cc23)OCCO4)cc1`?
HCV inh: inactive; HCMV inh: -62.1; Pf growth 48h: inconclusive; SARS PLP yeast: inactive; Pf growth 96h: inconclusive; Sm TGR block: inactive

How did Oc1ccc2ccccc2c1C=NCc1ccccc1 do in these assays?
HCV inh: inactive; HCMV inh: inactive; Pf growth 48h: inconclusive; SARS PLP yeast: inactive; Pf growth 96h: 13µM; Sm TGR block: inconclusive

What do the screens show for `CCN1CCN(Cc2c(O)ccc3c2O/C(=C\c2ccccc2)C3=O)CC1`?
HCV inh: inactive; HCMV inh: inactive; Pf growth 48h: inconclusive; SARS PLP yeast: inactive; Pf growth 96h: 12µM; Sm TGR block: 45µM

What do the screens show for `Cc1cc(CN(C)C(=O)c2cc(COc3ccc4ncccc4c3)on2)on1`?
HCV inh: 2.8µM; HCMV inh: -80; Pf growth 48h: inactive; SARS PLP yeast: inactive; Pf growth 96h: inactive; Sm TGR block: 32µM

Results for O=C(O)Cc1sc(Nc2ccccc2)nc1-c1ccccc1 ?
HCMV inh: inactive; Sm TGR block: inactive

What do the screens show for `N#C/C(=C/c1ccc(N2CCOCC2)o1)c1ccc(Cl)cc1`?
HCV inh: inactive; HCMV inh: inactive; Pf growth 48h: inactive; SARS PLP yeast: inactive; Pf growth 96h: inactive; Sm TGR block: 1µM

How did CCOC(=O)N1CCN(c2nc(-c3cccc(OC)c3)cc(C(F)(F)F)n2)CC1 do in these assays?
HCV inh: inconclusive; HCMV inh: inactive; Pf growth 48h: inconclusive; SARS PLP yeast: inactive; Pf growth 96h: inactive; Sm TGR block: inactive

How did Cc1cccc(-c2noc(CN(C3CCCCC3)S(=O)(=O)c3ccc(F)cc3)n2)c1 do in these assays?
HCMV inh: inactive; Sm TGR block: inactive

What do the screens show for `CCN(CC)S(=O)(=O)c1ccc(NC(=O)COc2c(OC)cccc2OC)cc1`?
HCV inh: inconclusive; HCMV inh: inactive; SARS PLP yeast: inactive; Pf growth 96h: inconclusive; Sm TGR block: inactive[11.4 µM]

How did O=C(NCCCN1CCOCC1)C(=O)c1c[nH]c2ccccc12 do in these assays?
HCV inh: inactive; HCMV inh: inactive; Pf growth 48h: inactive; SARS PLP yeast: inactive; Pf growth 96h: inactive; Sm TGR block: inactive

Results for CCCCCCCCCCCCCCCCCCNc1ccn(C2OC(COP(=O)(O)OCC3OC(n4cc(F)c(=O)[nH]c4=O)CC3O)C(O)C2O)c(=O)n1 (centres undefined) ?
HCV inh: inconclusive; HCMV inh: -88

What do the screens show for `O=c1[nH]c(/C=C/c2ccccc2)c([N+](=O)[O-])c(=O)[nH]1`?
HCV inh: inactive; HCMV inh: inactive; Pf growth 48h: inactive; SARS PLP yeast: inactive; Pf growth 96h: 10µM; Sm TGR block: inactive

Results for CCN1C(=NCCc2cccs2)N[C@@H](c2cccs2)C(C(=O)OC)=C1C ?
HCV inh: inactive; Pf growth 48h: 7.4µM; SARS PLP yeast: inactive; Pf growth 96h: inconclusive; Sm TGR block: inactive
